Screening results: PubChem, National Center for Advancing Translational Sciences (NCATS)
Cruzain inh noDet: qHTS Assay for Promiscuous and Specific Inhibitors of Cruzain (without detergent); Cruzipain (Trypanosoma cruzi), P25779; purified cruzain, Z-FR-AMC fluorescence, no detergent; Potency, µM, inactives show max response, negative = inhibition, usual class: inhibitors; 200,000 tested, 2.3% active;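 also: plate controls were enzyme without inhibitor for no effect and buffer without enzyme for full effect; nearly all actives have a fitted effect of over 40% in size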
Target sequence (P25779 123-467 limits assumed): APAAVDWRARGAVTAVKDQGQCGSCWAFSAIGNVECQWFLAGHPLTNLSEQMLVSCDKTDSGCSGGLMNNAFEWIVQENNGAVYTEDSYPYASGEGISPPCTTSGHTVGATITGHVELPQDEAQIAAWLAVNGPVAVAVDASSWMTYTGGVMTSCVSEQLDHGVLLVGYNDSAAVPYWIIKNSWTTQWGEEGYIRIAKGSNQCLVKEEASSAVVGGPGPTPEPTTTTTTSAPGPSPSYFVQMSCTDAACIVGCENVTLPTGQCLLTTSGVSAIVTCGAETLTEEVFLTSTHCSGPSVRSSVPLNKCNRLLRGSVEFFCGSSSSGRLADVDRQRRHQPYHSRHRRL
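Detergent-free condition (0.00005% Triton X-100) in acetate buffer pH 5.5 with DTT. 1.5 nM enzyme and compound were pre-mixed 15 min, then 2 uM Z-FR-AMC substrate added; reaction progress from fluorescence change between first and third reads (60 s).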
Cruzain Triton: qHTS Assay for Promiscuous and Specific Inhibitors of Cruzain (with detergent); Potency, µM, for inactives: max response, negative = inhibition, actives largely listed as inhibitors; Cruzipain (Trypanosoma cruzi), P25779; purified cruzain, Z-FR-AMC fluorescence, 0.01% Triton; 200,000 tested, 0.43% active;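 also: plate controls were neutral wells for no effect and buffer without enzyme for full effect; nearly all actives have a fitted effect of over 40% in size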
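15 min RT preincubation of 1.5 nM cruzain with compound, then 2 uM Z-FR-AMC added; kinetic AMC fluorescence, 60 s delta. Triton X-100 0.01%, pH 5.5.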
Numbers without * were called inactive; ? = inconclusive. Hits are enriched below; roughly 2.6% of the tested compounds scored in any of these assays. Calls follow the shape of the dose curve; as a rule, active = well fitted curve in the direction sought with a large enough effect; inconclusive = small, poorly fitted or top-dose-only effect, or another doubt; inactive = no such curve, though single readings can be large; an effect the other way counts as inactive or inconclusive. Potency is read from the fitted curve at half-maximal effect.

SMILES	Cruzain inh noDet	Cruzain Triton
COc1cccc([C@@H]2Oc3ccc(OC)cc3[C@H](O)[C@H]2O)c1	9%	-3%
COc1cc(CCNC(=O)c2ccc3c(c2)c(C)c(C)n3Cc2cccc(C)c2)cc(OC)c1OC	-8%	-1%
CCc1ccccc1NC(=O)c1cnc(N2CCCCC2)c2ccccc12	?	-7%
OCCNCCCOc1cccc(Cl)c1Cl	-11%	-10%
COc1ccc(-n2c(SCC(=O)N3CCC(C)CC3)nc3c([nH]c4ccccc43)c2=O)cc1	-11%	-2%
CCc1ccc(C(c2ccccc2)c2c[nH]c3ccc(C)cc23)s1 (configuration not stated)	-14%	-11%
CC(=O)c1ccc(NS(=O)(=O)c2cccc(S(=O)(=O)c3ccc(Cl)cc3)c2)cc1	?	-1%
COc1ccc(C)cc1NC(=O)C(OC(=O)CNC(=O)c1ccc(Oc2ccccc2)cc1)c1ccccc1 (configuration not stated)	?	-19%
O=C(COC(=O)CNS(=O)(=O)/C=C/c1ccccc1)NC1CCS(=O)(=O)C1 (configuration not stated)	-22%	-27%
C[C@@H](O)CCC[C@H](O)/C=C/[C@H]1[C@H](O)CC(=O)[C@@H]1C/C=C\CCCC(=O)O	-3%	2%
Cc1c(NC(=O)c2ccc(-c3cccc([N+](=O)[O-])c3)o2)cccc1-c1nc2cc(Cl)ccc2o1	3.2µM*	-6%
O=C(Cc1ccccc1)Nc1nc2ccccc2[nH]1	2%	0%
CCCCn1c(CCNC(=O)c2ccc(F)cc2)nc2ccccc21	9%	7.1µM*
COCCNC(=S)NCCCNc1nc2cc3c(cc2cc1C#N)OCO3	?	18µM*
O=[N+]([O-])c1ccc(-c2nc(-c3cccs3)c(-c3cccs3)[nH]2)cc1	32µM*	-2%
COc1ccc(NCc2cc3cc4c(cc3n(CC(=O)Nc3ccc(F)cc3)c2=O)OCCO4)cc1	20µM*	-5%
CC(C)CN(CC(C)C)S(=O)(=O)c1ccc(C(=O)Nc2sc3c(c2C(N)=O)CCN(C(C)C)C3)cc1	25%	-15%
CCc1ccc(NC(=O)CS(=O)CC(=O)NC(C)CCc2ccco2)cc1 (configuration not stated)	25µM*	0%
COc1ccc(NC(=O)Cn2cc(S(=O)(=O)c3ccc(C)cc3)c(=O)c3ccccc32)cc1OC	?	-6%
Cc1ccc(CNc2nc(N)c([N+](=O)[O-])c(NCc3ccccc3)n2)cc1	?	-2%
COc1ccc(/C=N/NC(N)=S)cc1OC(=O)c1cccc2ccccc12	25µM*	1%
CCOc1ccc(Nc2nc(C)c(NC(=O)c3cccc(F)c3)c(Nc3ccc(OCC)cc3)n2)cc1	9%	6%
Cc1nnc(OC(C)C)c2nn(-c3ccccc3F)c(C)c12	2%	5%
COc1cccc(N2CC(C(=O)Nc3nnc(SCC(=O)c4ccccc4)s3)CC2=O)c1 (configuration not stated)	-26%	-4%
Cc1ccc(S(=O)(=O)N(C)Cc2ccc(C(=O)N/N=C/c3ccc(OC(F)F)cc3)cc2)cc1	10µM*	-1%
SMILES	Cruzain inh noDet	Cruzain Triton
O=C(NCCC1=CCCCC1)c1ccc2c(c1)N(Cc1cccc(Cl)c1)C(=O)c1ccccc1S2(=O)=O	?	-1%
COc1ccc(CCNc2nc(-c3sc(C)nc3C)cs2)cc1OC	?	-8%
COc1ccc(NC(=O)CCS(=O)(=O)c2cc3c(cc2C)NC(=O)CO3)cc1Cl	4%	3%
CC(C(=O)Nc1ccccc1)n1nnc2sc3c(c2c1=O)CCCC3 (configuration not stated)	-25%	-8%
c1cncc(CNCc2cccnc2)c1	8%	9%
O=C1OC(c2ccc3c(c2)OCO3)N(C(=O)c2ccc(Cl)c(Cl)c2)c2ccccc21 (configuration not stated)	32µM*	-1%
C=CC#CC[N+]1(CC#Cc2ccccc2)CCOCC1	-8%	25µM*
COCCCNC(=O)c1cc2c(=O)n3cccc(C)c3nc2n(C(C)C)c1=N	?	25µM*
CCOc1ccc(C(=O)c2cnc3ccc(Cl)cc3c2S(=O)(=O)c2ccc(C)cc2)cc1	11%	0%
COc1cccc(NC(=O)/C(C#N)=C\c2cn(Cc3ccc(C)cc3)c3ccccc23)c1	7.9µM*	-2%
CC(C(=O)N(C)C)N(C#N)c1nc(N(C)C)nc(N(C)C)n1 (configuration not stated)	-13%	2%
COc1cc2c(cc1NC(=O)c1cccnc1)oc1ccccc12	?	-8%
CCOC(C)(C)C	-8%	2%
Cc1c(C(=O)N2CCC(C)CC2)c(S(=O)(=O)N(Cc2ccccc2)C(C)(C)C)c(C)n1C	?	-2%
O=C=Nc1ccc(Cc2ccc(N=C=O)cc2)cc1	16µM*	-19%
O=C1N/C(=C/c2cccn2-c2ccccc2)C(=O)N1Cc1ccc(F)cc1	13µM*	-5%
Cc1ccc(-n2cccc2/C=C2/NC(=O)N(CC(=O)Nc3cccc(C)c3)C2=O)cc1	5µM*	-4%
Cc1ccc(-n2nc(C)c3c(C(=O)NCCc4ccc(S(N)(=O)=O)cc4)cc(C)nc32)cc1	?	-9%
N#CNC(=Nc1ccc(F)cc1)SCc1ccccc1	25µM*	2%
COc1ccc(-c2cc(C)nc3c(-c4ccc(OC)c(OC)c4)c(C)nn23)cc1	-4%	1%
COc1ccc(-n2cc(C(=O)N(C)c3cc(C)ccc3OC)c3ccccc3c2=O)cc1	-9%	-8%
CCN1CC=C2C(C#N)=C(N)C(C#N)(C#N)C(CCc3ccccc3)C2C1 (configuration not stated)	6.3µM*	14µM*
Cc1nn(CC(=O)NC(C)c2ccccc2)c(=O)c2cc3occc3n12 (configuration not stated)	-9%	-2%
CCc1ccc(-c2nc(NC(=O)c3ccc(OCC(=O)Nc4ccc(F)cc4)c(OC)c3)sc2C)cc1	4µM*	-5%
COc1ccc(S(=O)(=O)N2CCN(C)CC2)c2ccccc12	-1%	-2%
SMILES	Cruzain inh noDet	Cruzain Triton
CCCCOc1ccc(C2C(=O)N(C3CCCCC3)CC(=O)N2C2CCCCC2)cc1 (configuration not stated)	-4%	1%
COC(=O)NC(=S)Nc1ccc(Oc2ccc(Cl)cc2Cl)c(Cl)c1	25µM*	-4%
CN1C(=O)/C(=C/c2cc(N=Nc3ccccc3)ccc2O)SC1=S	16µM*	-5%
CCN(c1ccccc1)S(=O)(=O)c1nnc(NC(=O)c2ccccc2)s1	2%	-1%
COc1ccc(Cl)cc1NS(=O)(=O)c1cc(-c2cc(C)no2)ccc1C	0%	-5%
Cc1cc(C)cc(OCC(=O)Nc2ccc(S(=O)(=O)Nc3onc(C)c3C)cc2)c1	12%	-6%
Cc1cccc(-c2nnc(NC(=O)c3cccs3)s2)c1	16µM*	0%
CCCC(=O)NCc1nc2cccnc2n1Cc1ccc(F)cc1	1%	-1%
CC(C)C[C@@H]1NC(=O)[C@H](C(C)C)NC(=O)c2cc([N+](=O)[O-])cc(I)c2NCC[C@@H](C(N)=O)NC1=O	5%	14µM*
Cc1cccc2cc(CN(Cc3cccs3)C(=S)NCC3CCCO3)c(=O)[nH]c12 (configuration not stated)	3%	-8%
Cc1ccc(NC(=O)Cn2c(=O)n(CCCCC(=O)NCCc3ccccc3)c(=O)c3ccccc32)cc1	1%	-2%
O=C=Nc1ccc(Cc2ccc(N=C=O)cc2)cc1 (tested in a mixture with another compound)	3%	0%
O=C(NC1CCCCC1)N1CCC(c2nc3ccccc3[nH]2)CC1	0%	0%
COc1cccc(C2C3=C(N=c4s/c(=C\c5ccc(O)cc5)c(=O)n42)c2ccccc2CC3)c1OC (configuration not stated)	?	-2%
